Results on 40 compounds are retold here after PubChem BioAssay (Tox21).

Values joined by “and” are separate entries in the source; they are usually repeats but may differ in a detail not shown here. Equal entries are not always repeated. Inconclusive results are not listed. Active and inactive are the calls of the source. Calls come from the whole dose curve; as a rule, active = well fitted cell-killing curve with a large enough effect in the repeat runs; inconclusive = weak or mixed curves; inactive = flat fitted curve, though single readings scatter.
% is set by controls: 0 for no effect and ±100 for the full control effect; potency is the fitted concentration of half-maximal effect.

A short description of the assay: qHTS assay to identify small molecule antagonists of the estrogen receptor beta (ER-beta) signaling pathway - cell viability counter screen (AID 1259382). Note: nearly all actives have a fitted effect of over 55% in size. The settings on record: ER-beta-UAS-bla HEK293T viability, CellTiter-Glo luminescence, 16 h; series mostly up to 92.4 µM; activity change, negative = cytotoxicity: at the top concentration. From the text: U.S. Tox21 Program National Center for Advancing Translational Sciences [NCATS] NIH Chemical Genomics Center [NCGC] U.S. Environmental Protection Agency [EPA] National Institutes of Environmental Health Sciences [NIEHS] National Toxicology Program [NTP] U.S. Food and Drug Administration [FDA] Tox21 Assay Overview: Estrogen receptor (ER), a nuclear hormone receptor, plays an important role in development, metabolic homeostasis and reproduction. Two subtypes of ER, ER-alpha and ER-beta, have similar expression patterns with some uniqueness in both types. Endocrine disrupting chemicals (EDCs) and their interactions with steroid hormone receptors like ER causes disruption of normal endocrine function. To identify the compounds that inhibit ER signaling, an ER-beta-UAS-bla GripTite cell line (Life Technologies, Madison, WI, USA) containing a beta-lactamase reporter gene under the control of an UAS response element was used to screen Tox21 10K compound library. The cytotoxicity of the Tox21 compound library against the ER-beta-bla cell line was tested in parallel by measuring the cell viability using CellTiter-Glo assay in the same wells.
Tox21 Assay Protocol Summary: ER-beta-UAS-bla HEK293T cells were dispensed at 2,000 cells/4 uL of assay medium containing 2% charcoal stripped FBS per well into black wall/clear-bottom 1536-well plates using a Multidrop Combi (ThermoFisher Scientific, Waltham, MA) dispenser. After the assay plates were incubated at a 37C and 5% CO2 for 6 hr, 23 nL of compounds dissolved in DMSO, positive controls or DMSO only was transferred to the assay plate by a Pintool station (Kalypsys, San Diego, CA), followed by addition of 1 uL (1nM as final concentration) of 17-beta-estradiol (E2) in assay medium using a Flying Reagent Dispenser (FRD, Aurora Discovery, San Diego, CA). The plates were incubated at 37C and 5% CO2 for 16 hr. Then 1 uL of LiveBLAzer B/G FRET substrate was added using a Flying Reagent Dispenser, the plates were incubated at room temperature for 2 hours, and fluorescence intensity was measured by an Envision plate reader (PerkinElmer, Shelton, CT). For cell viability readout that measures cytotoxicity, 4 uL/well of CellTiter-Glo reagent was added into the assay plates using a FRD. After 30 min incubation at room temperature, the luminescence intensity in the plates was measured using a ViewLux (PerkinElmer) plate reader.
(qHTS replaces the single test concentration by a dilution series.)
Turning to `C=CCOCC1CO1` (stereo not given), the “activity change, negative = cytotoxicity” value was -3.64% (inactive). Regarding `[Cl-].[Cl-].[Hg+2]`, the Potency was 4.31 µM (active) and 4.86 µM (active). With `CN[C@@H](C)[C@H](O)c1ccccc1`, the “activity change, negative = cytotoxicity” value was -0.361% [at 42.5 µM] (inactive). For `CCCCCCCCn1sccc1=O`, the Potency was 27.4 µM (active) and 28.6 µM (active). Consider `CC[N+]1(C)CCCC(OC(=O)C(O)(c2ccccc2)c2ccccc2)C1` (stereo not given), for which the “activity change, negative = cytotoxicity” value is 14.5% [at 42.5 µM] (inactive).

As to `CN(C1CCCCC1)C1CCCCC1`, the “activity change, negative = cytotoxicity” value is 2.86% (inactive).

Regarding `N#CC1(N=NC2(C#N)CCCCC2)CCCCC1`, the “activity change, negative = cytotoxicity” value is -5.98% (inactive).

As to `CCOC(=O)c1cn2nc(OP(=S)(OCC)OCC)cc2nc1C`, the “activity change, negative = cytotoxicity” value is 1.96% (inactive). As to `CC(Oc1cccc(Cl)c1)C(=O)O` (stereo not given), the “activity change, negative = cytotoxicity” value is 6.6% (inactive). Turning to `C[C@H]1[C@@H]2Cc3ccc(O)cc3[C@@]1(C)CCN2C`, the “activity change, negative = cytotoxicity” value is -2.06% [at 240 µM] (inactive). `O=C(CCl)CCl`: the Potency entry was “inactive”. `Clc1ccccc1`: the “activity change, negative = cytotoxicity” value is 0.39% (inactive).

Regarding `CCCC(C)(COC(N)=O)COC(=O)NC(C)C` (stereo not given), the Potency result was “inactive”.

In the case of `C[C@@H]1C[C@@H]([C@H](O)CC2CC(=O)NC(=O)C2)C(=O)[C@@H](C)C1`, the Potency result was “inactive”.

As for `CC(C)(C)c1ccc(CCOc2ncnc3ccccc23)cc1`, the “activity change, negative = cytotoxicity” value was 0.998% (inactive). Take `C[N+](C)(C)CCOC(=O)C(O)(c1ccccc1)c1ccccc1`: the “activity change, negative = cytotoxicity” value was 6.01% [at 42.5 µM] (inactive).

As to `C[C@]12C=CC3=C4CCC(=O)C=C4CC[C@H]3[C@@H]1CC[C@@H]2O`, the “activity change, negative = cytotoxicity” value is -10.1% (inactive). Consider `C=CC(=O)NC(C)(C)CC(C)=O`, for which the “activity change, negative = cytotoxicity” value is -1.48% (inactive). Still for that read-out and setting: with `O=P(OCC(Br)CBr)(OCC(Br)CBr)OCC(Br)CBr` (stereo not given) the figure was -4.7% (inactive). Turning to `CCC(C)Cl` (stereo not given), the “activity change, negative = cytotoxicity” value was 3.98% (inactive). On to `CCOP(=O)(O)C(N)=O`, for which the “activity change, negative = cytotoxicity” value was 0.0033% (inactive). `Nc1cccc2ccccc12`: the Potency result was “inactive”. Regarding `CC(C)[C@@H](C(=O)O[C@@H](C#N)c1cccc(Oc2ccccc2)c1)c1ccc(Cl)cc1`, the Potency result was “inactive”.

With `C=CCN1C[C@H](C)N([C@H](c2ccc(C(=O)N(CC)CC)cc2)c2cccc(OC)c2)C[C@H]1C`, the “activity change, negative = cytotoxicity” value is 7.48% [at 42.5 µM] (inactive). Same read-out and setting: with `CC(=O)OC(c1ccccc1)C(Cl)(Cl)Cl` (stereo not given) the figure was -4.21% (inactive).

With `CN1C[C@H](C(=O)N[C@]2(C)O[C@@]3(O)[C@@H]4CCCN4C(=O)[C@H](Cc4ccccc4)N3C2=O)C=C2c3cccc4[nH]cc(c34)C[C@H]21`, the Potency is 54.7 µM (active). For the compound `CCCC1CCCCN1` (stereo not given), the “activity change, negative = cytotoxicity” value is 9.71% [at 42.5 µM] (inactive). Regarding `CON(C)C(=O)Nc1ccc(Cl)cc1`, the “activity change, negative = cytotoxicity” value is -5.42% (inactive). Take `CCCN(CCOc1c(Cl)cc(Cl)cc1Cl)C(=O)n1ccnc1`: the “activity change, negative = cytotoxicity” value was -9.33% (inactive).

Regarding `Cc1ncc(C[n+]2csc(CCO)c2C)c(N)n1`, the “activity change, negative = cytotoxicity” value is 11.4% (inactive). Consider `O=C(O)c1cc(Cl)ccc1Cl`, for which the “activity change, negative = cytotoxicity” value is -0.0823% (inactive).

Regarding `Nc1cc(Cl)cc(C(=O)O)c1Cl`, the Potency entry is “inactive”. As to `O=[N+]([O-])c1cc(Cl)c(Cl)cc1Cl`, the “activity change, negative = cytotoxicity” value is -1.19% (inactive). For the compound `CC(C)(c1ccccc1)c1cc(-n2nc3ccccc3n2)c(O)c(C(C)(C)c2ccccc2)c1`, the “activity change, negative = cytotoxicity” value is -0.131% [at 42.5 µM] (inactive). On the same count and under the same terms, for `CCOP(=S)(S)OCC` the value was 0.802% (inactive).

Regarding `CCCCOC(=O)CCC(=O)OCCCC`, the “activity change, negative = cytotoxicity” value is 2.28% (inactive).

As for `O=C(O)c1ccc(=O)[nH]c1`, the “activity change, negative = cytotoxicity” value is 8.68% [at 42.5 µM] (inactive). Turning to `CC(C)C1(C)N=C(c2ncccc2C(=O)O)NC1=O` (stereo not given), the “activity change, negative = cytotoxicity” value is 9.69% (inactive). `O=C([O-])c1ccccn1.O=C([O-])c1ccccn1.O=C([O-])c1ccccn1.[Cr+3]`: the “activity change, negative = cytotoxicity” value was -3.16% (inactive). Still for that read-out and setting: for `C[C@]12CC[C@H]3[C@@H](CCC4=CC(=O)CC[C@@H]43)[C@@H]1CC[C@@H]2OC(=O)CCc1ccccc1` the value was 3.09% [at 42.5 µM] (inactive).
